Experimental data taken from the supplement of paper PMC6555819.

What was measured:
Assay in all cases: PBM binding z-score (relative to random genomic background probes); higher = stronger binding; sequences stand for … in GC…GCGATTGACAGCGTAGAATGAAGG
[1] = system: FXR:RXRa (NR concentration 270 nM, RXRa partner concentration 90 nM)
Summary of the method: (§1)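 For binding z-scores, the reference was random background probes on custom Agilent 4×180K protein-binding microarrays. These arrays were incubated 1 h with ligand-free nuclear receptor dimers in PBS pH 7.4, 2% milk, 0.02% Triton X-100, 1 mM DTT, 0.2 mg/mL BSA and 0.4 mg/ml salmon testes DNA. Fluorescence was scanned after antibody detection of each partner (one per run) and regression-normalized.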

[2] = system: LXRa:RXRa (NR concentration 270 nM, RXRa partner concentration 90 nM)
Summary of the method: as §1

[3] = system: LXRa homodimer (NR concentration 270 nM)
Summary of the method: as §1

[4] = system: LXRb:RXRa (NR concentration 270 nM, RXRa partner concentration 90 nM)
Summary of the method: as §1

[5] = system: LXRb homodimer (NR concentration 270 nM)
Summary of the method: as §1

[6] = system: PPARa:RXRa (NR concentration 270 nM, RXRa partner concentration 90 nM)
Summary of the method: as §1

[7] = system: PPARg:RXRa (NR concentration 180 nM, RXRa partner concentration 90 nM)
Summary of the method: as §1

[8] = system: PPARg:RXRa 270nM:90nM, anti-RXR (NR concentration 270 nM, RXRa partner concentration 90 nM)
Summary of the method: as §1

[9] = system: PPARg:RXRa 30nM:10nM, anti-RXR (NR concentration 30 nM, RXRa partner concentration 10 nM)
Summary of the method: as §1

[10] = system: PPARg:RXRa 90nM:30nM, anti-RXR (NR concentration 90 nM, RXRa partner concentration 30 nM)
Summary of the method: as §1

CCTAGCAGGGCAATCTGGGTCACTCAAGGCTTGA
PBM binding z-score [1]: 0.679
PBM binding z-score [2]: 2.4
PBM binding z-score [3]: -0.398
PBM binding z-score [4]: 0.85
PBM binding z-score [5]: -0.611
PBM binding z-score [6]: 2.99
PBM binding z-score [7]: 2.72
PBM binding z-score [8]: 2.62
PBM binding z-score [9]: 0.319
PBM binding z-score [10]: 1.75

CCTCGGAGGACAACAGGAGGTCAGAGCCGCCAGA
PBM binding z-score [1]: 0.835
PBM binding z-score [2]: 2.03
PBM binding z-score [3]: 1.67
PBM binding z-score [4]: 1.17
PBM binding z-score [5]: -0.539
PBM binding z-score [6]: 1.92
PBM binding z-score [7]: 0.457
PBM binding z-score [8]: 0.136
PBM binding z-score [9]: -0.412
PBM binding z-score [10]: -0.258

AGAACGTGGGCACGCTGAGTTGATAGCAGAGTAG
PBM binding z-score [1]: -0.602
PBM binding z-score [2]: -0.538
PBM binding z-score [3]: -0.448
PBM binding z-score [4]: -0.8
PBM binding z-score [5]: -1.22
PBM binding z-score [6]: -0.462
PBM binding z-score [7]: 0.523
PBM binding z-score [8]: -0.265
PBM binding z-score [9]: -0.225
PBM binding z-score [10]: -0.405

ACAGACAGGTGCGTGAAGGTAACTCAGCTGGACG
PBM binding z-score [1]: -0.446
PBM binding z-score [2]: -0.525
PBM binding z-score [3]: -0.81
PBM binding z-score [4]: -0.869
PBM binding z-score [5]: -0.883
PBM binding z-score [6]: -0.268
PBM binding z-score [7]: 0.476
PBM binding z-score [8]: -0.586
PBM binding z-score [9]: -0.564
PBM binding z-score [10]: -0.492

TAGCGTAGGTCATTGGGCCAGTATAGTACGCATC
PBM binding z-score [1]: 4.93
PBM binding z-score [2]: 3.92
PBM binding z-score [3]: 0.617
PBM binding z-score [4]: 2.84
PBM binding z-score [5]: 0.375
PBM binding z-score [6]: 4.15
PBM binding z-score [7]: 3.75
PBM binding z-score [8]: 3.91
PBM binding z-score [9]: 1.25
PBM binding z-score [10]: 2.52

TCTTGTAGATCAAGCATGTTAAGAAAGCCTGAGT
PBM binding z-score [1]: 0.693
PBM binding z-score [2]: 0.403
PBM binding z-score [3]: -0.106
PBM binding z-score [4]: 0.334
PBM binding z-score [5]: -0.513
PBM binding z-score [6]: 0.796
PBM binding z-score [7]: -0.182
PBM binding z-score [8]: 1.46
PBM binding z-score [9]: 2.56
PBM binding z-score [10]: 2.01

ATCTCTAGGTAACAATTTCAGTGAAAGAGAGGAC
PBM binding z-score [1]: 0.775
PBM binding z-score [2]: 0.589
PBM binding z-score [3]: 0.266
PBM binding z-score [4]: 0.374
PBM binding z-score [5]: 1.34
PBM binding z-score [6]: 0.437
PBM binding z-score [7]: 0.734
PBM binding z-score [8]: 0.62
PBM binding z-score [9]: 0.676
PBM binding z-score [10]: 0.649

ATCGAAAGGTCGACAAGGTGAGTATACACCGTTT
PBM binding z-score [1]: 4.68
PBM binding z-score [2]: 3.45
PBM binding z-score [3]: 0.283
PBM binding z-score [4]: 3
PBM binding z-score [5]: 0.522
PBM binding z-score [6]: 4.41
PBM binding z-score [7]: 2.79
PBM binding z-score [8]: 3.21
PBM binding z-score [9]: 1.2
PBM binding z-score [10]: 2.21

TTATATAGGTAAAGGTGAAAGTCGAACGATATGA
PBM binding z-score [1]: 1.14
PBM binding z-score [2]: 1.34
PBM binding z-score [3]: 0.121
PBM binding z-score [4]: 1.2
PBM binding z-score [5]: 0.294
PBM binding z-score [6]: 4.2
PBM binding z-score [7]: 6.76
PBM binding z-score [8]: 6.26
PBM binding z-score [9]: 4.77
PBM binding z-score [10]: 6.33

CGTCAAGGTTCAAGGTAACGTAACAGAAAGCAGC
PBM binding z-score [1]: 4.59
PBM binding z-score [2]: 3.3
PBM binding z-score [3]: 0.601
PBM binding z-score [4]: 2.06
PBM binding z-score [5]: -0.166
PBM binding z-score [6]: 3.56
PBM binding z-score [7]: 2.25
PBM binding z-score [8]: 2.63
PBM binding z-score [9]: 0.331
PBM binding z-score [10]: 1.55

CCGACTGGGGCATATGGTTACCATAAGCCAGCCC
PBM binding z-score [1]: -0.611
PBM binding z-score [2]: -0.598
PBM binding z-score [3]: -0.857
PBM binding z-score [4]: -0.657
PBM binding z-score [5]: -1.1
PBM binding z-score [6]: 0.208
PBM binding z-score [7]: 1.47
PBM binding z-score [8]: 1.94
PBM binding z-score [9]: 0.491
PBM binding z-score [10]: 1.32

CGAACGAGGGCATGAATTGATAGCAAATGCCGAT
PBM binding z-score [1]: -0.0699
PBM binding z-score [2]: -0.102
PBM binding z-score [3]: -0.436
PBM binding z-score [4]: -0.0113
PBM binding z-score [5]: -0.655
PBM binding z-score [6]: 0.924
PBM binding z-score [7]: 0.992
PBM binding z-score [8]: 0.623
PBM binding z-score [9]: 0.00744
PBM binding z-score [10]: 0.388

CTCGAAAGGTCGTGCTCAGGTGGGTATACCAAAC
PBM binding z-score [1]: 5
PBM binding z-score [2]: 3.41
PBM binding z-score [3]: 0.337
PBM binding z-score [4]: 3.41
PBM binding z-score [5]: 0.396
PBM binding z-score [6]: 4.5
PBM binding z-score [7]: 2.17
PBM binding z-score [8]: 3.18
PBM binding z-score [9]: 0.828
PBM binding z-score [10]: 1.96

ATCTCTACGTAAAGATAGTTCAGTGAATGCAAAT
PBM binding z-score [1]: -0.547
PBM binding z-score [2]: -0.0846
PBM binding z-score [3]: 0.644
PBM binding z-score [4]: 0.0178
PBM binding z-score [5]: 0.419
PBM binding z-score [6]: -0.229
PBM binding z-score [7]: 0.493
PBM binding z-score [8]: 0.104
PBM binding z-score [9]: 0.0785
PBM binding z-score [10]: 0.04

AGTCAAAGTTCAGGACGTGGTAACGTAAAGCACG
PBM binding z-score [1]: 3.46
PBM binding z-score [2]: 3.57
PBM binding z-score [3]: 0.963
PBM binding z-score [4]: 1.49
PBM binding z-score [5]: 0.114
PBM binding z-score [6]: 3.12
PBM binding z-score [7]: 4.28
PBM binding z-score [8]: 4.75
PBM binding z-score [9]: 2.07
PBM binding z-score [10]: 3.71

GCTTGTAGATCAAGGTTCAGAAAGACTAAGCTAA
PBM binding z-score [1]: -0.0392
PBM binding z-score [2]: 0.122
PBM binding z-score [3]: 0.0153
PBM binding z-score [4]: 0.103
PBM binding z-score [5]: -0.768
PBM binding z-score [6]: 2.44
PBM binding z-score [7]: 4.87
PBM binding z-score [8]: 5.28
PBM binding z-score [9]: 3.39
PBM binding z-score [10]: 5.82

CCGAGTCGGTTATGGGGCATTCAGGCAACGGTGA
PBM binding z-score [1]: -0.323
PBM binding z-score [2]: -0.235
PBM binding z-score [3]: -0.49
PBM binding z-score [4]: -0.14
PBM binding z-score [5]: -0.656
PBM binding z-score [6]: 0.438
PBM binding z-score [7]: 0.463
PBM binding z-score [8]: 1.66
PBM binding z-score [9]: -0.306
PBM binding z-score [10]: 0.771

TCTATTAGTTGGAGGGCAACCGACGAGTCCGTTT
PBM binding z-score [1]: 0.6
PBM binding z-score [2]: 1.06
PBM binding z-score [3]: 0.645
PBM binding z-score [4]: 0.855
PBM binding z-score [5]: 0.753
PBM binding z-score [6]: 0.93
PBM binding z-score [7]: -0.158
PBM binding z-score [8]: 1.88
PBM binding z-score [9]: 3.25
PBM binding z-score [10]: 2.33

AATACAGCGTCATCGTAGGCCAGAGTACGCACAG
PBM binding z-score [1]: -0.326
PBM binding z-score [2]: -0.432
PBM binding z-score [3]: -0.689
PBM binding z-score [4]: -0.757
PBM binding z-score [5]: -0.269
PBM binding z-score [6]: -0.355
PBM binding z-score [7]: 0.716
PBM binding z-score [8]: -0.141
PBM binding z-score [9]: -0.189
PBM binding z-score [10]: -0.519

CGTCCAAGGTCAGAGAGGTCAGGGAATGCCGAGT
PBM binding z-score [1]: 6.63
PBM binding z-score [2]: 5.17
PBM binding z-score [3]: 3.24
PBM binding z-score [4]: 4.51
PBM binding z-score [5]: 0.359
PBM binding z-score [6]: 5
PBM binding z-score [7]: 4.38
PBM binding z-score [8]: 4.53
PBM binding z-score [9]: 1.42
PBM binding z-score [10]: 3.6

ACTATTAGTTGAGACGAGGACAACCGATAGGTTG
PBM binding z-score [1]: 0.431
PBM binding z-score [2]: 0.148
PBM binding z-score [3]: 0.167
PBM binding z-score [4]: -0.324
PBM binding z-score [5]: 0.49
PBM binding z-score [6]: -0.169
PBM binding z-score [7]: 0.659
PBM binding z-score [8]: -0.132
PBM binding z-score [9]: 0.0741
PBM binding z-score [10]: 0.0272

AATACAGGGTCACTAGGCCAGCGTAGGTACGAAT
PBM binding z-score [1]: 6.02
PBM binding z-score [2]: 4.76
PBM binding z-score [3]: 0.904
PBM binding z-score [4]: 3.93
PBM binding z-score [5]: 0.853
PBM binding z-score [6]: 5.62
PBM binding z-score [7]: 7.64
PBM binding z-score [8]: 6.28
PBM binding z-score [9]: 3.54
PBM binding z-score [10]: 5.52

TCGAGTAGGTTAGTCGGGGCATTAAGCCAACATA
PBM binding z-score [1]: -0.0253
PBM binding z-score [2]: -0.0214
PBM binding z-score [3]: -0.347
PBM binding z-score [4]: 0.387
PBM binding z-score [5]: -0.774
PBM binding z-score [6]: 0.728
PBM binding z-score [7]: 0.0278
PBM binding z-score [8]: 0.922
PBM binding z-score [9]: 1.05
PBM binding z-score [10]: 1.18

CAAACTAGGTTAAGGTCAAAGTCGGTTTGTGCCA
PBM binding z-score [1]: 5.87
PBM binding z-score [2]: 5.27
PBM binding z-score [3]: 3.87
PBM binding z-score [4]: 4.36
PBM binding z-score [5]: 1.08
PBM binding z-score [6]: 5.45
PBM binding z-score [7]: 7.13
PBM binding z-score [8]: 6.97
PBM binding z-score [9]: 5.07
PBM binding z-score [10]: 7.2
